From PubChem BioAssay AID624296 (National Center for Advancing Translational Sciences (NCATS), 2012)
The whole screen tested about 350,000 compounds, of which about 9,900 (2.8%) were called active. Not shown: some 15% with an inconclusive outcome. This excerpt belongs to a sample that is enriched for actives. Unmarked numbers belong to inactive results. The call rests on the fitted dose curve; in most records, active means well fitted activation curve with a large enough effect; inconclusive means small, poorly fitted or top-dose-only effect; inactive means no such curve, though single readings can be large or run the other way.

Test: A quantitative high throughput screen for small molecules that induce DNA re-replication in MCF 10a normal breast cells. Further: nearly all actives have a fitted effect of over 50% in size. On activity, positive = re-replication: % of control where 0% means no effect.
Details: MCF 10A DNA re-replication, Hoechst nuclear intensity, 48 h; series mostly up to 46.1 µM; activity, positive = re-replication: at the top concentration
Potency means the concentration at half of the fitted maximal effect.

| Compound | activity, positive = re-replication | Potency |
| --- | --- | --- |
| COc1ccc(-c2cc(C(=O)N(C)Cc3ccccc3)c3ccccc3n2)cc1 |  | 3.66 µM (active) |
| CC(=O)Nc1ccc(OCC(=O)NCc2ccc(C)cc2)cc1 |  | 1.16 µM (active) |
| CCCCN(CC(=O)Nc1cccc(S(=O)(=O)N2CCCC2)c1)Cc1nc2ccccc2c(=O)[nH]1 | 22.4% |  |
| CC(=O)Nc1ccc(C(=O)N(C2=NC(C)CS2)c2ccc(Cl)cc2)cc1 (configuration not stated) |  | 5.17 µM (active) |
| CCCCN(C(=O)c1nn(C)c(=O)c2ccccc12)c1c(N)n(CCC)c(=O)[nH]c1=O | -7.2% |  |
| O=C(OCc1ccc(-c2ccccc2)cc1)c1cccc(O)c1 |  | 20.6 µM (active) |
| COc1ccccc1CCNC(=O)C(=O)NCCC1CCCCN1S(=O)(=O)c1cccs1 (configuration not stated) | -15.6% |  |
| O=S(=O)(NCC1CCCO1)c1ccc2ccccc2c1 (configuration not stated) |  | 2.91 µM (active) |
| COc1ccc(Nc2ccc([N+](=O)[O-])cn2)cn1 | -2.54% |  |
| COc1cc(/C=N\Nc2nc(-c3cccs3)c(NC(C)=O)s2)ccc1O | 0.153% |  |
| C/C(=N\Nc1ccccc1)c1cccs1 | 4.69% |  |
| OCCN1CCN(CCO)C1=S | -4.43% |  |
| Cc1cc(C(F)(F)F)nn1-c1nc(-c2ccco2)cc(C(F)(F)F)n1 | -6% |  |
| Cc1nnc(OCC(=O)NCCC2=CCCCC2)c2ccccc12 |  | 20.6 µM (active) |
| Cc1nc(-c2ccc(Cl)cc2)sc1C(=O)NN |  | 16.4 µM (active) |
| N#Cc1ccc(Oc2ccc(C(F)(F)F)cc2NC(=O)c2ccc(F)cc2)cc1 | 4.38% |  |
| CCOC(=O)N1CCN(CC(=O)c2c(C)[nH]c3ccccc23)CC1 | 12% |  |
| COc1ccc(CCNC(=O)COC(=O)c2cc(=O)c3ccccc3o2)cc1 | -1.05% |  |
| COC(=O)COc1cccc2c(=O)n(CC(=O)NCCc3ccc(OC)c(OC)c3)ccc12 | 3.39% |  |
| Cc1cc(NC(C)C)n2c(nc3ccccc32)c1C#N | 0.0869% |  |
| CCOc1cccc(/C=C/c2ccc3ccccc3n2)c1OC(C)=O |  | 23.1 µM (active) |
| O=c1c2ccccc2[nH]c(=S)n1CCN1CCC(=C(c2ccc(F)cc2)c2ccc(F)cc2)CC1 |  | 18.4 µM (active) |
| Cc1ccccc1Nc1nc(N)nc(COC(=O)CCC(=O)c2ccc(F)cc2)n1 | -1.07% |  |
| CCC1(CC)NC(=O)N(CC(=O)OCC(=O)c2cc(C)c(C)cc2C)C1=O | 3.4% |  |
| O=C(N/N=C/c1ccccn1)c1cccnc1 | -7.85% |  |

| Compound | activity, positive = re-replication | Potency |
| --- | --- | --- |
| Cn1c(C(=O)NCCCN2CCN(c3cccc(Cl)c3)CC2)cc2c(=O)n(C)c3ccccc3c21 |  | 14.6 µM (active) |
| CCCNC(=S)N1CCCC(c2nc3ccccc3[nH]2)C1 (configuration not stated) | -49.5% |  |
| CCCCN1CC(COc2ccccc2)Oc2cccc(F)c2S1(=O)=O (configuration not stated) | -2.96% |  |
| CCCN(CC(=O)Nc1ccccc1C)C(=O)c1ccc2[nH]c3c(c2c1)CC(C)CC3 (configuration not stated) |  | 1.3 µM (active) |
| O=C(N[C@@H](Cc1c[nH]c2ccccc12)C(=O)O)OCC1c2ccccc2-c2ccccc21 | 10.8% |  |
| Cc1ccc(Cn2c(=N)c(S(=O)(=O)c3ccc(C)cc3)cc3c(=O)n4ccccc4nc32)cc1 |  | 5.8 µM (active) |
| CC(C)Cn1c(SCC(=O)Nc2ccc(Cl)cc2F)nc(O)cc1=O | 4.29% |  |
| Cc1ccc(S(=O)(=O)N2CCN(C(=O)c3cc(S(=O)(=O)N4CCOCC4)ccc3F)CC2)cc1 | 9.74% |  |
| CN(C(=O)c1cccc(NC(=O)Cc2ccc(NC(=O)C3CCN(C(=O)C4CCCCC4)CC3)cc2)c1)C1CCC1 | -2.91% |  |
| CN(Cc1ccccc1)C(=O)COC(=O)/C=C/c1ccc2c(c1)OCO2 | 2.86% |  |
| Cc1cccc(C)c1NC(=O)COC(=O)c1c(C)nn(-c2ccccc2)c1C | -7.91% |  |
| O=C1CSc2ccc(C(=O)NCc3ccccn3)cc2N1 | -5.56% |  |
| O=C1c2ccccc2C(=O)C1C(=O)C1CC1 | 12% |  |
| COc1cc(NS(=O)(=O)c2ccc3ccccc3c2)c2ncccc2c1 |  | 5.17 µM (active) |
| CNC[C@H]1Oc2c(NC(=O)C3CCCCC3)cccc2C(=O)N([C@H](C)CO)C[C@@H]1C | -2.79% |  |
| CC(=O)Nc1ccc(S(=O)(=O)Nc2nc(-c3ccc(C(C)(C)C)cc3)cs2)cc1 | -4.78% |  |
| COc1cccc(N2CCN(CC(=O)Nc3ccnn3C3CCCC3)CC2)c1 | 8.58% |  |
| Cc1cn(C2CC(O)C(CO)O2)c(=O)n(CCCc2ccccc2)c1=O (configuration not stated) | -6.86% |  |
| COc1ccc(N2C(=O)CNC2=S)cc1 | -1.08% |  |
| Cc1nnc(SCC(=O)N2CCN(c3ccccc3)CC2)n1-c1ccccc1 | 8.74% |  |
| COc1ccc(CCNC(=O)Cn2c(=O)n(CC3CCCO3)c(=O)c3ccccc32)cc1OC (configuration not stated) | 0.991% |  |
| Cc1ccc(CNC(=O)COC(=O)C2CCC2)cc1 | -2.9% |  |
| COc1ccc(CCN2CC(C(=O)OCC(=O)NCc3ccccc3Cl)CC2=O)cc1OC (configuration not stated) | 9.97% |  |
| COC(=O)Cc1cc(=O)oc2c(C)c(O)ccc12 | -7.36% |  |
| COc1ccc(S(=O)(=O)N2CCN(CC(=O)N3c4ccccc4CC3C)CC2)cc1OC (configuration not stated) | 6.54% |  |

| Compound | activity, positive = re-replication | Potency |
| --- | --- | --- |
| CCOC(=O)c1sc(=S)n2c1[nH]c(=O)c1ccc(C(=O)OC)cc12 | 12.3% |  |
| CC(=O)OCC1(O)CC23CCC4c5ccoc5CCC4(C)C2CCC1C3 (configuration not stated) | 4.61% |  |
| COc1ccc(C(=O)NCc2ccccc2C)cc1S(=O)(=O)NC1CCCC1 | -4.4% |  |
| CC1CN(C(=O)c2cc(COc3c(F)cccc3F)on2)CCN1C (configuration not stated) | -5.24% |  |
| COc1ccc(CNC(=O)c2ccc(NS(=O)(=O)c3ccc4[nH]c(=O)[nH]c4c3)cc2)cc1OC | -5.27% |  |
| CCOc1cc(NS(=O)(=O)c2ccc(OC)cc2)c(OCC)cc1NC(C)=O | 12.6% |  |
| Cc1ccc(S(=O)(=O)n2oc(=O)c(C3CCCCC3)c2N)cc1 | -4.25% |  |
| O=C(O)/C=C/c1cn(-c2ccccc2)nc1-c1cccs1 | -0.193% |  |
| OCCCNc1nc(-c2ccccc2)c2cc(Cl)ccc2n1 |  | 8.2 µM (active) |
| O=C(COC(=O)c1ccc([N+](=O)[O-])o1)NC12CC3CC(CC(C3)C1)C2 | 2.77% |  |
| O=S(=O)(NCCc1ccc(F)cc1)c1cccc2cccnc12 | -10.9% |  |
| O=C(Cc1cccc2ccccc12)NCCC1=CCCCC1 | -2.42% |  |
| CC(=O)Nc1cc(C(=O)O)ccc1S(=O)(=O)c1ccc(Cl)cc1 | -4.11% |  |
| Cc1ccc(C(=O)NNC(=O)CSc2nnc3ccccn23)cc1 | 5.99% |  |
| COc1ccc(S(=O)(=O)N2CCOCC2)cc1NC(=O)CSc1cc(C)ccc1C | -1.31% |  |
| CCCc1ccc(-c2c(C)sc(NC(=O)c3ccnn3C)c2C#N)cc1 |  | 16.4 µM (active) |
| Cc1ccc(-c2cc(=O)c3ccc(F)cc3[nH]2)cc1 | 17.8% |  |
| O=C(OCC(=O)N1CCCCCC1)c1ccc(Br)c(S(=O)(=O)N2CCOCC2)c1 | 1.89% |  |
| COc1ccc(Br)cc1C(=O)NC(=S)Nc1cc(-c2nc3ccccc3[nH]2)ccc1C | 12.5% |  |
| CC(C)(O)C(=O)NN(C(=O)c1ccccc1)c1cccc(Br)c1 | 0.0132% |  |
| Cc1ccc(S(=O)(=O)Nc2nc(C)cc(N/N=C/c3ccc(O)cc3)n2)cc1 | -0.365% |  |
| Cc1nnc2n1N=C(c1ccccc1)CS2 | 1.39% |  |
| CCOC(=O)C1=C(CC)Nc2ccccc2N=C1N | -1.41% |  |
| Cn1c(Cc2cccc3ccccc23)nnc1SCC(=O)N1CCN(c2cccc(Cl)c2)CC1 |  | 13 µM (active) |
| CSCCC(NC(=O)COc1ccccc1)C(=O)OCc1ccc(Cl)cc1 (configuration not stated) | -3.5% |  |

| Compound | activity, positive = re-replication | Potency |
| --- | --- | --- |
| CC1CCC(CN2CCN=C2N(C)C)CC1 (configuration not stated) | 2.36% |  |
| COc1cc(N)c(Cl)cc1C(=O)OCC(=O)c1ccc2c(c1)NC(=O)CO2 | 8.09% |  |
| COc1cc2c(cc1OC)CN(C(=O)c1cc(=O)c3ccccc3o1)CC2 |  | 10.3 µM (active) |
| COC(=O)CSC1=C(C#N)C(c2ccccc2OC)C(C(=O)OC)C(=O)N1 (configuration not stated) | 2.02% |  |
| Cc1ccc(S(=O)(=O)NCCNC(C)c2ccc(Br)cc2)cc1 (configuration not stated) | 18% |  |
| Cc1ccc(C(=O)NNC(=O)c2ccc3c(c2)OCCO3)cc1 | 9.08% |  |
| O=C(OCC(=O)N1CCN(c2ccccc2)CC1)c1ccc([N+](=O)[O-])s1 | -0.635% |  |
| C=CCn1c(SCc2c(C)noc2C)nc2sc3c(c2c1=O)CCC(C)C3 (configuration not stated) |  | 3.66 µM (active) |
| COc1ccc(-c2n[nH]c(C)c2-c2ccccc2OC)c(O)c1 | 8.35% |  |
| CCCc1cc(=O)[nH]c(SCC(=O)Nc2ccc(S(=O)(=O)N3CCCC3)cc2)n1 | 6.91% |  |
| O=Cc1c(N2CCN(c3cccc(Cl)c3)CC2)nc2ccccn2c1=O | 11.1% |  |
| COc1ccc(OCc2cn3c(C)cc(C)nc3n2)cc1 | -2.68% |  |
| CN(C)S(=O)(=O)c1cccc(-c2nn(-c3ccccc3)cc2/C=C2\SC(=S)N(CC(=O)O)C2=O)c1 | 6.32% |  |
| O=C(N[C@@H]1C/C=C\C[C@@H](CC(=O)N(CCO)Cc2ccccc2)C(=O)N[C@H](Cc2ccccc2)COC1=O)OCC1c2ccccc2-c2ccccc21 | -2.36% |  |
| CCN(CC)C(=O)[C@H]1CC(CC(=O)NCc2ccco2)C(=O)N2CCc3c([nH]c4ccccc34)[C@]12C (some centres not stated) | 2.25% |  |
| COC(=O)c1c(NC(=O)CSc2nncs2)sc2c1CCCCC2 |  | 0.231 µM (active) |
| CC(=O)N1CCc2ccc(N)cc21 | -2.27% |  |
| Cc1c(C(=O)Nc2cccc(S(=O)(=O)N3CCOCC3)c2)oc2ccccc12 | 4.39% |  |
| COc1cc2[nH]c(O)c(C=O)c2cc1OC | 5.23% |  |
| CCOC(=O)CSC1=C(C#N)C(c2sccc2C)CC(=O)N1 (configuration not stated) |  | 2 µM (active) |
| CCn1nnc2cc(C(=O)Nc3ccc(C(=O)OC(C)C)cc3)ccc21 | 12.4% |  |
| Nc1ccc2c(c1)C(O)c1ccc(Cl)cc1-2 (configuration not stated) | 7.09% |  |
